From PubChem
Only some compounds are listed: those with a hit (about 7.5% of all), similar ones and a draw of the others.
SMN2 splice up = SMN2 splice variant enhancement; AID 1458; Potency, µM (highest dose often 46.1 µM), actives largely listed as activators; HEK293 SMN2-luciferase splicing reporter, luminescence, 30-36 h; 210,000 tested, 2.8% active; further: nearly all actives have a fitted effect of over 55% in size
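HEK293 cells carry an SMN2 […]–luciferase reporter in which exon 7 inclusion puts luciferase in frame. Cells were plated 10-12 h before compound addition, then incubated 30-36 h at 37C. ONE-Glo luminescence was read; sodium butyrate at 4.5 mM final served as control.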
ELG1 genotox = induces genotoxicity in HEK293T cells with luciferase-tagged ELG1 | HEK293T ELG1-luciferase reporter, luminescence, 16 h | Potency, µM (top dose mostly 46 µM), hits mostly activators | 330,000 tested, 1.3% active; further: nearly all actives have a fitted effect of over 60% in size
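Cells (2,000/well) expressing the ELG1-luciferase fusion are dosed by pin tool and kept 16 hr at 37 °C, 5% CO2. Signal comes from ONE-Glo luciferase reagent after 30 min at room temperature.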
NPC1 promoter act = NPC1 promoter activation | 320,000 tested, 2.4% active | Huh7 NPC1 promoter luciferase reporter, 24 h | Potency, µM (doses to about 9.22 µM), usual class: activators | AID 485313; further: nearly all actives have a fitted effect of over 60% in size
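Stably transfected Huh7 (NPC1 promoter→luciferase), 1500 cells/well in Opti-MEM + 10% FBS, 2 h settle, then compound 24 h at 37 °C. Luminescence after 10 min with Amplite reagent.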
KinaseGlo FLuc = Kinase-Glo luciferase inhibition (counter-screen); Potency, µM (titrated, usually from 38.3 µM), most hits filed as inhibitors; AID 1379; 200,000 tested, 0.28% active; Kinase-Glo luciferase, ATP luminescence, 8 min; Q27757; further: nearly all actives have a fitted effect of over 60% in size
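Recombinant Kinase-Glo luciferase, 10 uM ATP (linear range), luciferin; imidazole pH 7.2 / KCl / MgCl2 / Tween / BSA buffer; 8 min RT; luminescence.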
FLuc modulator = firefly luciferase modulation, counter-screen for miR-21 project; purified FLuc, Km substrates, luminescence inhibition; Potency, µM (series often up to 57.5 µM), most hits filed as inhibitors; 360,000 tested, 6.9% active; further: nearly all actives have a fitted effect of over 55% in size
Target sequence (P08659 whole entry, looked up): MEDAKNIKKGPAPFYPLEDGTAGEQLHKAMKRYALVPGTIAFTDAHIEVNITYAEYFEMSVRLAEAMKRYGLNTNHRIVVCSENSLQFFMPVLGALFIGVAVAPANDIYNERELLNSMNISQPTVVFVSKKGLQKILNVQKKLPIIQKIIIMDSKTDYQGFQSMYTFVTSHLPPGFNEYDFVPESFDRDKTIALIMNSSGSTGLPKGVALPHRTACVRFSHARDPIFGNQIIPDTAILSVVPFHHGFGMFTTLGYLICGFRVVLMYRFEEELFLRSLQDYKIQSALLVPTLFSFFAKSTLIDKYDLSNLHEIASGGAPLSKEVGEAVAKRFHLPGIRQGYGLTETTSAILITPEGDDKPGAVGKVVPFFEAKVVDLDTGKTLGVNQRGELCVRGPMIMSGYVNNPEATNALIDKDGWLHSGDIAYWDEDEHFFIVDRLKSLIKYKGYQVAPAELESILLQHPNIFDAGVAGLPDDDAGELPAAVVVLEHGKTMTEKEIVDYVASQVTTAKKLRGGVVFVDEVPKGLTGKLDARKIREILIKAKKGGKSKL
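Purified P. pyralis luciferase, 10 nM final, with Km-level 10 uM D-luciferin and 10 uM ATP in 50 mM Tris acetate pH 7.5, 10 mM Mg acetate, 0.01% Tween-20, 0.05% BSA; 6-point qHTS titration about 60 µM downward; luminescence read.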
Rab9 promoter act = activators of Rab9 promoter; Potency, µM (doses to about 9.22 µM), most hits filed as activators; 320,000 tested, 2.8% active; Huh7 Rab9 promoter-luciferase reporter, luminescence, 24 h; AID 485297; further: nearly all actives have a fitted effect of over 60% in size
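Cell-based reporter: Huh7 stable for Rab9 promoter-driven luciferase, plated in reduced-serum medium with 10% FBS at 1500 cells/well, compound-treated 24 h at 37 °C, luminescence read after 10 min reagent.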
Numbers stand for hits; . = inactive; ? = inconclusive; / = no result shown; ! = not confirmed by another sample; [ ] = dose if it differs, or a comment. The call rests on the fitted dose curve; in most records, active means well fitted curve in the direction sought with a large enough effect; inconclusive means small, poorly fitted or top-dose-only effect, or another doubt; inactive means no such curve, though single readings can be large; an effect the other way counts as inactive or inconclusive.

SMILES | SMN2 splice up | ELG1 genotox | NPC1 promoter act | KinaseGlo FLuc | FLuc modulator | Rab9 promoter act
COCCn1c(C)cc(C(=O)CN2C(=O)NC3(CCCCCC3)C2=O)c1C | / | ? | 2.5µM | / | 11µM | 2µM
COc1ccc(C)cc1NC(=O)NCc1ccc2c(c1)CCN2C(=O)c1ccccc1 | / | / | / | / | . | /
N#CCSc1nc2ccccc2o1 | / | . | . | / | . | .
O=C(Nc1ccc(Oc2ccccc2)cc1)C1CCCO1 (stereo unspecified) | . | . | ? | . | ? | ?
CSc1cccc(NC(=O)CNC(=O)c2ccc3c(c2)OCO3)c1 | / | . | . | / | . | .
Cc1occc1C(=O)N/N=C/c1ccc(-c2ccccc2)cc1 | / | 0.16µM | 0.32µM | / | 0.67µM | 0.4µM
COc1ccccc1/C=C/c1nc2ccc(OC(C)=O)cc2c(=O)o1 | / | . | . | / | ? | .
Cc1ccc(N2CCN(CCc3nc4cc(NC(=O)c5ccco5)ccc4n3C)CC2)cc1 | . | . | . | . | . | .
CC1Sc2ccc(C(=O)O)cc2NC1=O (stereo unspecified) | . | . | . | . | . | .
O=C(CSC1=NS(=O)(=O)c2ccccc2N1)NCc1ccc(F)cc1 | / | . | . | / | . | .
Cc1cs/c(=N\N=C\c2ccccc2)n1Cc1ccco1 | . | . | . | . | 21µM | .
CN(C)CC#Cc1cncc(C(=O)NNC(=O)Nc2ccc(Cl)cc2)c1 | / | . | . | / | 23.9µM | .
COC(=O)c1sccc1-c1ccc(C(=O)Nc2ccccc2)o1 | ? | ? | 3.5µM | . | 7.6µM | 2.2µM
Nc1ccccc1-c1nnc(-c2ccc(-c3ccccc3)cc2)o1 | ? | 2.59µM | 3.98µM | . | 3.01µM | 3.16µM
O=C(COC(=O)c1ccccc1-n1cnnn1)c1ccc(Br)cc1 | / | 18µM | . | / | 5.4µM | .
COc1ccc(CN(Cc2ccco2)c2cnc(S(C)(=O)=O)nc2C(=O)Nc2ccc(C)c(Cl)c2)cc1 | / | / | / | / | . | /
COc1ccc(C2=CSC3=NNC4(CCCCC4)NN23)cc1 | . | . | . | . | ? | ?
CC1=CC(C)=Nc2ccccc2N1 | . | 16.4µM | . | . | 16.9µM | .
O=C(O)C[C@H](Cc1ccccc1)C(=O)O | .[9.22 µM] | / | / | .[7.66 µM] | / | /
O=C(COc1ccc(F)cc1Cl)Nc1cccc(S(=O)(=O)N2CCCC2)c1 | / | . | . | / | 13µM | .
Cc1ccc(S(=O)(=O)n2ccc(=O)[nH]2)cc1 | / | . | . | / | . | .
O=C(Nc1cccc(Cl)c1Cl)c1cc(S(=O)(=O)N2CCC3(CC2)OCCO3)ccc1F | / | / | / | / | . | /
CCC(=O)Nc1cccc(SC)c1 | . | . | . | . | . | .
CCOC(=O)c1cc(OC(=O)c2cccc(F)c2)n(-c2ccccc2)n1 | . | / | / | / | . | /
Cc1cnc(C(=O)OC(C)C(=O)Nc2ccccc2-c2ccccc2)cn1 (stereo unspecified) | / | . | . | / | . | .
SMILES | SMN2 splice up | ELG1 genotox | NPC1 promoter act | KinaseGlo FLuc | FLuc modulator | Rab9 promoter act
COc1ccc(N2CC(C(=O)NNC(=O)c3ccc(Br)cc3)CC2=O)c(OC)c1 (stereo unspecified) | / | . | . | / | . | .
C=CCNC(=S)N1CCC(C(=O)c2ccc(Cl)cc2)CC1 | / | . | . | / | . | .
CC(C)c1ccc(NC(=O)c2ccccc2NC(=O)C2CC=CCC2C(=O)O)cc1 (stereo unspecified) | / | ? | . | / | 27µM | .
Cc1cc(C)c(-c2csc(NC(=O)C3=COCCO3)n2)cc1C | / | . | . | / | 19µM | .
Cc1cc(C2=NNC(=NCCc3ccccc3)SC2)c(C)n1-c1c(C)n(C)n(-c2ccccc2)c1=O | / | . | . | / | . | .
CCc1ccc2oc(-c3cc(NC(=O)c4cccs4)ccc3Cl)nc2c1 | . | / | / | / | ? | /
c1ccc(CSCc2ccccc2)cc1 | . | . | . | / | . | .
Cc1ccc(C)c(S(=O)(=O)c2nnn3c2nc(Nc2ccc(C)c(C)c2)c2ccccc23)c1 | . | / | / | / | . | /
Cc1c(C(=O)O)[nH]c2c1C(=O)CC(c1ccc(C(C)(C)C)cc1)C2 (stereo unspecified) | / | ? | ? | / | 9.5µM | ?
O=c1[nH]c(COc2ccc(Cl)cc2Br)nc2ccccc12 | / | ? | 2.8µM | / | 6µM | 2.8µM
CC1CCc2sc(C(=O)NCCCn3ccnc3)cc2C1 (stereo unspecified) | / | . | . | / | . | .
CCCn1nnc(NC(=O)c2ccc(-c3cccc(Cl)c3)o2)n1 | . | . | . | . | 17µM | ?
Clc1cccc(Cl)c1CSc1nnc(-c2ccncc2)s1 | / | . | . | / | 15.1µM | .
Cc1oc(-c2ccc(Cl)cc2)cc1C(=O)O | / | . | ? | / | 11µM | ?
c1ccc2c(c1)NC1(CCCCCC1)n1c-2nc2ccccc21 | 10µM | 4µM | ? | . | 13µM | 3.2µM
Cc1ccc(Nc2nnc(SCC(=O)Nc3ccc(S(=O)(=O)N4CCOCC4)cc3)s2)cc1 | . | ? | . | . | 3µM | .
Cc1ccc(-c2nc(SC(C)C(=O)N3CCCC3)n[nH]2)cc1 (stereo unspecified) | / | . | . | / | . | .
Cc1cccc(NC(=O)CSc2nncn2C)c1 | . | / | / | / | . | /
CCOc1ccc(CNCc2c(C(=O)O)c(C)n(Cc3ccc(C)cc3)c2C)cc1 | . | / | / | / | . | /
O=C(NC(Cc1ccccc1)C(=O)O)NC12CC3CC(CC(C3)C1)C2 (stereo unspecified) | / | . | . | / | . | .
Cc1ccc(-c2noc(Cn3cc(S(=O)(=O)N4CCCC4)ccc3=O)n2)cc1 | / | . | . | / | 24µM | .
O=C(NN=C(Cc1ccccc1)Cc1ccccc1)c1ccccc1O | . | . | . | . | 12µM | .
CN(c1ccccc1)S(=O)(=O)c1nnc(NC(=O)C2CCCCC2)s1 | / | . | . | / | 0.675µM! | .
Cn1c(C(=O)NCc2cccc(Cl)c2)cc2oc3ccccc3c21 | ? | / | / | / | . | /
O=C(NCc1cccc(Cl)c1)C1CCCN(c2nn3cc(-c4ccc(F)cc4)nc3s2)C1 (stereo unspecified) | / | / | / | / | 9.53µM | /
SMILES | SMN2 splice up | ELG1 genotox | NPC1 promoter act | KinaseGlo FLuc | FLuc modulator | Rab9 promoter act
Cc1cc(/C=c2\sc3nc4ccccc4n3c2=O)c(C)n1-c1ccc(C(=O)O)cc1 | . | . | ? | . | 15µM | .
CC1(C(=O)O)C=CCN1C(=O)c1ccccc1 (stereo unspecified) | . | . | . | . | . | .
COc1ccc(-c2cc(C(=O)OCC(=O)N3CCOCC3)c3ccccc3n2)cc1 | / | . | / | / | / | /
COc1ccc(NC(=O)CSc2ccc(C)cc2)cc1 | . | ? | ? | . | 21µM | .
CC(=O)c1ccc(NC(=S)N2CCN(c3ccccn3)CC2)cc1 | / | . | . | / | . | .
C/C=C/c1ccc(OCC(=O)OCc2csc(Nc3ccc(C)cc3)n2)c(OC)c1 | 11µM | . | ? | . | 12µM | ?
Cn1c(N)c(C(=O)c2cc(-c3ccccc3)nc3ccccc23)c(=O)n(C)c1=O | 11µM | ? | . | . | 5.4µM | .
CCOC(=O)C1CCN(C(=O)CSCc2nc(-c3ccc(OCC)cc3)oc2C)CC1 | . | 21µM | . | . | ? | .
Cc1ccc(NC(=O)C(c2ccccc2)N2Cc3ccccc3C2=O)cc1Cl (stereo unspecified) | / | / | / | / | . | /
CCN(c1ccccc1)S(=O)(=O)c1nnc(NC(=O)C2CCCCC2)s1 | / | / | / | / | 2.69µM | /
